Screens (PubChem BioAssay)
EWS-Fli inh – inhibitors of EWS/Fli oncoprotein transcriptional activity | A673 NR0B1-luciferase reporter, viability-normalised | inhibition, % at 12.6 µM | 350,000 compounds, 0.67% hits | AID 651661;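 active means mean inhibition of at least 50% after viability correction, with every replicate also passing that limit; inconclusive means mean reaches 50% but only one of two replicates passes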;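 further: firefly luciferase signal divided by Alamar Blue viability fluorescence both relative to DMSO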
KKLEB tox – CF airway cell cytotoxicity counter-screen. KKLEB CF airway cells viability, ATPlite luminescence, overnight; hits give low values; cells stimulated with P. aeruginosa culture filtrate. 360,000 compounds, 0.36% hits. activity change (cytotoxicity), % at 5 µM;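 active means corrected activity change at or below -50% at 5 µM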
Shn3 inh set2 – inhibitors of Schnurri-3 3'UTR reporter in osteoblasts; Clone20 osteoblast Shn3 3'UTR firefly luciferase, 24 h; inhibition, % at 12.5 µM; 360,000 compounds, 0.52% hits;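 active means mean inhibition of at least 75% with every replicate also reaching 75%; inconclusive means mean inhibition at least 75% but some replicate below; inactive means mean inhibition below 75%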;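 further: 0% = median of neutral control wells and 100% = pilot-screen positive control compound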
CF NFkB inh – cystic fibrosis NF-kB activation inhibition | KKLEB NF-kB-GFP reporter, PAF-induced, GFP fluorescence overnight | inhibition, % at 5 µM | 360,000 compounds, 0.86% hits | AID 588850;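 active means at least 50% inhibition at 5 µM, scaled per plate between neutral and stimulator controls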;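 further: PAF is a Pseudomonas aeruginosa culture filtrate used as stimulus; plate controls were PAF-stimulated DMSO wells for no effect and unstimulated DMSO wells for full effect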
PAX8 inh HTS – PAX8 transcriptional activity inhibition | RMG-I TPO-luciferase reporter, SteadyGlo, 24 h | inhibition, % at 12.6 µM | 360,000 compounds, 1.2% hits;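 active means mean replicate inhibition at least 60% with every replicate also reaching 60%; inconclusive means only one of the two criteria is met; inactive means mean below 60% and not all replicates reaching 60%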;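 further: luciferase light reporting Pax8 driven TPO promoter activity; plate controls were median of neutral control wells for no effect and mitoxantrone controls for full effect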
LGR2 inh – Drosophila LGR2 receptor signaling inhibition; HEK293 LGR2, CRE-luciferase, bursicon-stimulated, 4 h; inhibition, % at 9.99 µM; 380,000 compounds, 0.35% hits;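 active means drop in luminescence signal, shown as inhibition above about 50% in the replicate tests, limit read from the data, passing the limit was not always enough; inconclusive means probably only some replicates passing the limit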;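 further: agonist challenge used bursicon conditioned medium at about half maximal strength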
Numbers without * were called inactive; ? = inconclusive; . = not tested or not shown. A selection: hits, their analogues and other compounds. The true share with any hit is near 2%.

SMILES	EWS-Fli inh	KKLEB tox	Shn3 inh set2	CF NFkB inh	PAX8 inh HTS	LGR2 inh
O=[N+]([O-])c1ccc(-c2ccc(/C=N/Nc3nc(N4CCCCC4)nc(N4CCCCC4)n3)o2)cc1	7.4	-6.7	28.0	-16.8	13.6	18.2
COc1ccccc1OCC(=O)c1[nH]c(C)c(C(C)=O)c1C	.	4.3	85.0*	-25.1	.	.
CC(=O)NC[C@@H]1[C@@H](c2ccc(-c3cccc(F)c3)cc2)[C@@H](CO)N1C(=O)C1CC1	.	.	.	.	.	-0.2
CN(C)C(=O)C[C@H]1C=C[C@@H](NC(=O)C2CCC2)[C@H](CO)O1	-0.4	.	.	.	-5.3	-19.0
COc1ccc(S(=O)(=O)N(C)C[C@@H]2OCCCC[C@@H](C)Oc3ccc(NC(=O)CCCCCC(=O)Nc4ccccc4N)cc3C(=O)N([C@H](C)CO)C[C@@H]2C)cc1	-2.6	.	.	.	-4.1	0.2
O=C(/C=C/c1ccccn1)c1cc(Cl)cc(Cl)c1O	1.3	-14.4	-0.6	7.2	63.3*	5.5
CN(C)C(=O)C[C@@H]1C=C[C@H](NC(=O)NC2CCCCC2)[C@H](CO)O1	1.4	.	.	.	2.9	-5.0
CCOC(=O)C1=C(O)/C(=C/c2cn(CC(=O)NCC3CCCO3)c3ccccc23)SC1=Nc1ccc(C)cc1 (stereo unspecified)	.	-55.8*	68.8	58.1*	.	.
Cc1ccc(NCCN(C)C)c2c(=O)c3cc(O)ccc3sc12	52.1*	-23.9	41.7	-136.3	-13.1	-4.3
C[C@H](CO)N1C[C@H](C)[C@@H](CN(C)C(=O)Nc2cc(F)ccc2F)Oc2cc(/C=C/c3ccccc3)ccc2S1(=O)=O	22.3	.	.	.	66.4*	13.1
COc1cc(C2c3cc4c(cc3OC(NCc3ccccc3)C2C)OCO4)cc(OC)c1OC (stereo unspecified)	?	-26.7	-13.3	44.2	?	6.5
CCOc1ccc(-c2ccc(SCC(=O)Nc3nnc(CC)s3)nn2)cc1	-14.3	-25.0	-29.4	-3.4	-66.1	2.4
COc1cccc(NC(=O)Nc2ccc3c(c2)C(=O)N(C)C[C@H](OC)[C@@H](C)CN(CC2CC2)[C@@H](C)CO3)c1	5.4	.	.	.	-30.5	-12.0
C[C@@H]1CCCCO[C@H](CN(C)S(=O)(=O)c2ccc(Cl)cc2)[C@H](C)CN([C@@H](C)CO)C(=O)c2cc(NS(=O)(=O)c3ccc(F)cc3)ccc2O1	3.5	.	.	.	83.1*	10.3
COCC(=O)N1C[C@H]2[C@@H](c3ccccc31)[C@@H](CO)N2Cc1ccccc1Cl	-4.2	.	.	.	4.1	13.0
Cc1ccc(S(=O)(=O)N[C@H]2C=C[C@@H](CC(=O)N3CCc4ccccc4C3)O[C@H]2CO)cc1	6.0	.	.	.	12.4	19.8
CN(c1ccccc1)S(=O)(=O)c1cccc(NC(=O)c2cccc(C#N)c2)c1	11.2	-8.8	33.5	0.3	17.1	8.6
C[C@@H]1CN([C@H](C)CO)S(=O)(=O)c2ccc(/C=C/c3ccccc3)cc2O[C@@H]1CN(C)C(=O)Nc1cc(F)ccc1F	4.0	.	.	.	42.7	16.1
C[C@@H]1CN([C@@H](C)CO)C(=O)c2cc(C3=CCCCC3)cnc2O[C@@H]1CN(C)S(C)(=O)=O	13.2	.	.	.	.	7.2
O=C(C1=C(c2ccccc2)C(=O)c2ccccc2C1=O)c1ccccc1	61.1*	-18.9	92.8*	75.9*	77.7*	.
N#C/C(=C(\O)Cc1ccccc1)c1nc2ccccc2[nH]1	.	-25.2	89.6*	22.1	.	.
O=c1c2ccccc2nc2c3ccccc3cnn12	-96.7	-11.8	-14.0	-142.9	-125.1	-1.8
O=C(Nc1cnccn1)c1cccc(C(F)(F)F)c1	.	9.8	-18.7	3.7	.	.
O=C(O)[C@]1(Cc2ccccc2)N=C(c2ccc(OCCCO)cc2)O[C@@H]1c1ccccc1	-10.0	.	.	.	.	.
CSCC[C@H](NC(=O)COc1cc2c(c3oc(=O)c(C)c(C)c13)CCC(C)(C)O2)C(=O)O	4.7	0.8	-3.4	-7.2	11.1	-20.1
COc1ccc(C(=O)CCN2CCc3cc(OC)c(OC)cc3C2)cc1	-6.2	0.7	5.4	-1.2	71.0*	7.9
N#C/C(=C/c1ccc(N2CCCCCC2)o1)c1cccc(F)c1	.	-10.4	95.3*	-33.1	.	-32.3
CC[C@@H](C)[C@H](NC(=O)OC(C)(C)C)c1nnc(S(=O)(=O)Cc2cc(C)ccc2C)o1	.	-19.3	?	72.1*	.	.
